Rows were chosen to be rich in hits. Some 1.7% of all compounds tested hit in one or more screens of this group.
IkB sig inh – IkB Signaling; hit rate 0.04% among 110,000; ABC-DLBCL IkBa-CBG/CBR dual luciferase ratio, 4 h; response scale: scaled: untreated 0%, proteasome inhibitor 100%; Potency, µM (titrated, usually from 57.1 µM), inactives show at the top dose IkBa stabilization activation; active = well fitted curve in the direction sought with a large enough effect in the signal ratio, not every such curve was filed as active; inconclusive = small, poorly fitted or top-dose-only effect, or a change in a side signal; the % refers to the signal ratio;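 note: the direction sought is a rising ratio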
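Curves were fitted separately to fusion (green), unfused (red) and ratio luminescence, then classed by r2, magnitude and activity. Cells: OCI-Ly3, 4 h compound plus doxycycline at 37C; 10 uM MG-132 defined full response.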
p53ts 32C tox – qHTS Screen for Compounds that Selectively Target Cancer Cells with p53 Mutations: Cytotoxicity of p53ts Cells at the Permissive Temperature. H1299-p53A138V at 32C, ATP luminescence viability, 24 h. hit rate 0.93% among 130,000. Potency, µM (titrated, usually from 46.1 µM), for the others: at the highest dose activity change, negative = cytotoxicity, actives largely listed as cytotoxic;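 note: 0% = DMSO and -100% = full killing by reference compound; nearly all actives have a fitted effect of over 55% in size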
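ATP-content luminescence (ATPlite) read-out after 24 h compound exposure at 32C in H1299-p53A138V cells (600/well). Tested up to 46 uM. Normalized to DMSO (0%) and 100 uM tamoxifen (100% killing); Hill-fit AC50.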
Imprint erasure – qHTS Assay for Compounds that Induce Erasure of Genomic Imprints; hit rate 0.02% among 110,000; mouse ES Peg3-LacZ reporter, beta-gal luminescence, 40 h; Potency, µM (highest dose often 60.7 µM), for inactives: at the highest dose activity change, positive = activation, hits mostly activators; AID 1948, 2009
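Each well holds 300 Peg3LacZ-Neo (maternal) female ES cells incubated 40 h at 37C, 5% CO2. LacZ is measured by BetaGlo luminescence, with AC50 and maximum efficacy derived from dose-response curves.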
p53ts 39C tox – qHTS Screen for Compounds that Selectively Target Cancer Cells with p53 Mutations: Cytotoxicity of p53ts Cells at the Nonpermissive Temperature; H1299-p53A138V viability at 39C, ATP luminescence, 24 h; Potency, µM (series often up to 46.1 µM), inactives show at the top dose activity change, negative = cell killing, hits mostly cytotoxic; hit rate 1.5% among 130,000; note: % is set by controls: 0 for no effect and ±100 for the full control effect; nearly all actives have a fitted effect of over 55% in size
Starred values were filed as active, the others as inactive; [ ] = remark or other dose. Unless noted, calls come from the whole dose curve; as a rule, active = well fitted curve in the direction sought with a large enough effect; inconclusive = small, poorly fitted or top-dose-only effect, or another doubt; inactive = no such curve, though single readings can be large; an effect the other way counts as inactive or inconclusive. Potency is the fitted concentration of half-maximal effect.

`COc1ccc(N=c2oc3cc(O)ccc3cc2C(=O)NCC2CCCO2)cc1` (configuration not stated) gave IkB sig inh inconclusive, p53ts 32C tox 4% and p53ts 39C tox 10%.
Screening CCc1cccc(CC)c1NC1=NS(=O)(=O)c2ccccc21 returned IkB sig inh 3%, p53ts 32C tox 5%, Imprint erasure 6%[10.9 µM] and p53ts 39C tox 17%.
OC[C@@H]1O[C@H](O)[C@@H](Cl)[C@H](O)[C@@H]1O was read as IkB sig inh -5%, p53ts 32C tox -8% and p53ts 39C tox 6%.
Screening Cc1[nH]n2c(=O)cc(C(C)C)nc2c1-c1ccccc1 returned IkB sig inh -4%, p53ts 32C tox -29%, Imprint erasure 4% and p53ts 39C tox 13µM*.
For Cn1c(SC2=CS(=O)(=O)c3ccccc32)nc2ccccc21 the results were IkB sig inh inconclusive, p53ts 32C tox inconclusive, Imprint erasure -23% and p53ts 39C tox 13µM*.
For O=C(NCc1ccccc1)c1nc(S(=O)(=O)Cc2ccccc2)ncc1Cl the results were IkB sig inh inconclusive, p53ts 32C tox inconclusive, Imprint erasure -16%[10.9 µM] and p53ts 39C tox 7.9µM*.
For CC(C)CC(=O)Nc1c(C(=O)N2CCN(c3ccccc3)CC2)oc2ccccc12 the results were IkB sig inh inconclusive, p53ts 32C tox -10%, Imprint erasure 13%[10.9 µM] and p53ts 39C tox 17%.
For Clc1ccc(-c2nc3nc4ccccc4nc3n2Cc2ccco2)cc1 the results were IkB sig inh inconclusive, p53ts 32C tox -5%, Imprint erasure 2% and p53ts 39C tox -1%.
Screening CC(C)N(Cc1ccccc1)C(=O)COC(=O)c1ccc2c(c1)OCCO2 returned IkB sig inh 1%, p53ts 32C tox 5%, Imprint erasure -12% and p53ts 39C tox -9%.
Screening Cc1cccc(CSc2nc3c(cc2C#N)CCC3)c1 returned p53ts 32C tox -12% and p53ts 39C tox -6%.
Cc1cccc(CSc2ncc(Cl)c(C(=O)Nc3nc4ccc(F)cc4s3)n2)c1 was read as IkB sig inh 1%, p53ts 32C tox 15%, Imprint erasure 20%[10.9 µM] and p53ts 39C tox -25%.
`Cc1cc(N)c2ccccc2[n+]1CCCCCCCCCCCCCC[n+]1c(C)cc(N)c2ccccc21` gave IkB sig inh inconclusive, p53ts 32C tox inconclusive, Imprint erasure -58% and p53ts 39C tox 13µM*.
`CCOC(=O)c1ccc(NC(=O)CC2NCCNC2=O)cc1` (configuration not stated) gave IkB sig inh -2%, p53ts 32C tox -4%, Imprint erasure -4%[10.9 µM] and p53ts 39C tox -6%.
CCSc1nnc(-c2ccc(Cl)cc2Cl)o1 was read as IkB sig inh -1%, p53ts 32C tox -27%, Imprint erasure -21% and p53ts 39C tox -18%.
CN(C)c1ccc(-c2nc(NCCc3cnc[nH]3)c3ccccc3n2)cc1 was read as IkB sig inh -8%[11.4 µM], p53ts 32C tox 5µM*, Imprint erasure -25% and p53ts 39C tox 5µM*.
Screening C[C@@H](C(=O)O)c1ccc(C[C@@H]2CCCC2=O)cc1 returned IkB sig inh inconclusive, p53ts 32C tox 14% and p53ts 39C tox 13%.
Screening O=C(NCc1cccnc1)C1CCN(Cc2cc3ccccc3n2Cc2cccc(Cl)c2)CC1 returned IkB sig inh inconclusive, p53ts 32C tox 21%, Imprint erasure -4%[10.9 µM] and p53ts 39C tox 13µM*.
`CC(=O)c1ccc(NC(=O)c2ccn[nH]2)cc1` gave IkB sig inh 1%, p53ts 32C tox 13µM*, Imprint erasure -77% and p53ts 39C tox 10µM*.
Cc1cc(C)n(-c2ccc(C(=O)Nc3sccc3C(N)=O)cc2)n1 was read as IkB sig inh inconclusive, p53ts 32C tox inconclusive, Imprint erasure -51% and p53ts 39C tox inconclusive.
For C[C@](O)(c1ccccc1)c1nccc2ccccc12 the results were IkB sig inh 0%[11.4 µM], p53ts 32C tox -11%[9.22 µM], Imprint erasure 1%[10.9 µM] and p53ts 39C tox 8%[9.22 µM].
`Cc1nc2c(C(=O)NC(C)c3ccccc3)cnn2c(C)c1Cc1ccccc1` (configuration not stated) gave IkB sig inh inconclusive, p53ts 32C tox inconclusive, Imprint erasure -17%[10.9 µM] and p53ts 39C tox 20µM*.
For c1ccc(-c2ccc(-c3nc(-c4ccccn4)no3)cc2)cc1 the results were IkB sig inh inconclusive, p53ts 32C tox 1.6µM*, Imprint erasure -94% and p53ts 39C tox 3.2µM*.
`COc1ccc(CNc2ccnc(-c3ccc(N(C)C)cc3)n2)c(OC)c1` gave IkB sig inh 8%[11.4 µM], p53ts 32C tox -1%, Imprint erasure inconclusive and p53ts 39C tox -4%.
COc1ccc(CCNC(=O)c2ccc3c(c2)nc2n3CCCCC2)cc1OC was read as IkB sig inh inconclusive, p53ts 32C tox -14%, Imprint erasure -14%[10.9 µM] and p53ts 39C tox -9%.
Screening CO/N=C\[C@@H](NS(=O)(=O)c1ccc(C)cc1)[C@H](C)/C=C\CC(=O)OC returned p53ts 32C tox 4%[9.22 µM] and p53ts 39C tox 22%[9.22 µM].
Screening Cc1ccnc(N(C(=O)c2cccs2)C(=O)c2cccs2)c1 returned IkB sig inh 1%, p53ts 32C tox inconclusive, Imprint erasure -89% and p53ts 39C tox 13µM*.
For CC(=O)n1nc(-c2ccco2)nc1SCc1ccccc1 the results were IkB sig inh 7%, p53ts 32C tox 13µM*, Imprint erasure 1% and p53ts 39C tox inconclusive.
Screening c1ccc(-c2cn3nc(-c4ccccc4)sc3n2)cc1 returned IkB sig inh inconclusive, p53ts 32C tox 1µM*, Imprint erasure 1% and p53ts 39C tox inconclusive.
CNC1=C(Cl)C(=O)c2ccncc2C1=O was read as p53ts 32C tox 1.6µM*, Imprint erasure -80% and p53ts 39C tox 4µM*.
For Cc1ccc2cc3cc(C(=O)N(C)c4ccccc4C)oc3nc2c1 the results were IkB sig inh -2%, p53ts 32C tox inconclusive, Imprint erasure -19%[10.9 µM] and p53ts 39C tox 10µM*.
For COc1ccc2c(c1OC)C(Cc1ccccc1)N1CCc3cc4c(cc3C1=C2)OCO4 (configuration not stated) the results were p53ts 32C tox -3%, Imprint erasure -28% and p53ts 39C tox -12%.
For COc1ccc(O)c(C(=O)CC(=O)c2ccccc2)c1 the results were IkB sig inh 16%, p53ts 32C tox 10µM*, Imprint erasure -86% and p53ts 39C tox 13µM*.
For COC(=O)NC(CC(C)=O)c1cccs1 (configuration not stated) the results were p53ts 32C tox 6%[9.22 µM] and p53ts 39C tox 5%[9.22 µM].

Assay outcomes (PubChem BioAssay)
